Structures are written as SMILES. Several values for one entry are separate records, joined by “and”; a condition that tells them apart may be missing. Identical values can stand only once. In all, about 310,000 compounds went through this assay and about 1,500 (0.48%) were called active.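 The calls were made as follows: active = binding more than 3 SD below its plate's average and above zero; inconclusive = below that plate limit but binding exactly zero; inactive = the rest.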 The sample as a whole holds a higher share of actives than the screen did.

For this experiment, the target named is Desmoglein-3 (Homo sapiens) (UniProt P32926). In words: inhibitors of pemphigus antibody binding to DSG3, primary screen, biochemical, bead-based, flow cytometry, scFv-GFP (AID 588358).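 Also: hits lower antibody fragment binding to DSG3.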 Conditions: DSG3-coupled beads, scFv-anti-DSG3-GFP binding, at 10 µM, stronger effect = lower value. On the technique in general: In flow cytometry, cells or beads pass a laser one at a time.
Desmoglein-3 (Homo sapiens), sequence (P32926 whole entry, looked up, the tested form may be a part): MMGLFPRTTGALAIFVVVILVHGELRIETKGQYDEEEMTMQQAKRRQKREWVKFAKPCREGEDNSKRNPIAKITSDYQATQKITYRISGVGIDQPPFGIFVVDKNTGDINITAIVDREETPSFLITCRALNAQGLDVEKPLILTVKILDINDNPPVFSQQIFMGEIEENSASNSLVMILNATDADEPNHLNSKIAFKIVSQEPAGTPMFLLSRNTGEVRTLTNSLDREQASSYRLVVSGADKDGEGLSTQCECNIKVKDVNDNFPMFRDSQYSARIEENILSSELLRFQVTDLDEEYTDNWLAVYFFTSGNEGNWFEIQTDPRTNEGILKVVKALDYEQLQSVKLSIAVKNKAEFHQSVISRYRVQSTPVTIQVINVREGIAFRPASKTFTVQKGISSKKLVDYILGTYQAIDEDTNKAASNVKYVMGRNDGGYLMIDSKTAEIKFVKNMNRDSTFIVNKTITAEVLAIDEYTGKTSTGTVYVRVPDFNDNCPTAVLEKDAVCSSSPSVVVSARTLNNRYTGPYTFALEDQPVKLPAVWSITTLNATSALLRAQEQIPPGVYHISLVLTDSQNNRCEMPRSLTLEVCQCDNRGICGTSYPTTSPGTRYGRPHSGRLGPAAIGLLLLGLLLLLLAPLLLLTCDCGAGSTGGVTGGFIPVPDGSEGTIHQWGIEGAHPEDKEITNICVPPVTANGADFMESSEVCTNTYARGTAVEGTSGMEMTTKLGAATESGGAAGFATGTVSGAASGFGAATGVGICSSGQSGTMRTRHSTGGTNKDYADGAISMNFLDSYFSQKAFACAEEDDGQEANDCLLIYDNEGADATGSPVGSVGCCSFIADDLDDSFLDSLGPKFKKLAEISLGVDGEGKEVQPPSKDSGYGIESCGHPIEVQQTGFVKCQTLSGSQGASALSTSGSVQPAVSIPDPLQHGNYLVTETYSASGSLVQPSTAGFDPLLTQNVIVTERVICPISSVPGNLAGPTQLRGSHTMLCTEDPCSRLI
For `C[C@@H]1CN([C@@H](C)CO)C(=O)c2c(c3ccccc3n2C)-c2ccccc2CO[C@H]1CN(C)C(=O)C1CC1`, the binding (percent of control) was 101% (inactive).
Next, `O=C(NC(Cc1ccccc1)C(=O)N1CCCC(C(F)(F)F)C1)c1ccccc1` (stereo unspecified): 93.4% (inactive).
Next, `Cc1ccccc1OS(=O)(=O)c1cccc([N+](=O)[O-])c1`: 100% (inactive); `O=c1[nH]c(-c2cccs2)nc2ccccc12`: 98.9% (inactive).
Next, `O=[N+]([O-])c1c(NCCO)cc(Sc2nc3ccccc3s2)c2nonc12`: 83.3% (active); `CCN(C(=O)Nc1cccc2ccccc12)c1ccccc1`: 103% (inactive); `COc1ccc(CCNC(=S)N2CCN(S(=O)(=O)c3ccc(Cl)cc3)CC2)cc1`: 106% (inactive).
As for `CCC(Oc1ccccc1)C(=O)OCC(=O)Nc1c(C)nn(-c2ccccc2)c1C` (stereo unspecified), the binding (percent of control) is 106% (inactive).
Next, `O=C(NCCOc1ccccc1)N1[C@H]2CC[C@@H]1C=C(c1ccc(F)cc1OCc1ccccc1)C2`: 107% (inactive); `COc1ccc(NC(=O)Cn2nnc(C(=O)NCCc3ccc(OC)c(OC)c3)c2N)cc1`: 103% (inactive); `CN(c1ccccc1)S(=O)(=O)c1ccc(C(=O)NCc2cccnc2)cc1`: 97.8% (inactive).
Next, `COc1ccc(NC(=O)COC(=O)C2COc3ccccc3O2)cc1` (stereo unspecified): 100% (inactive); `Cc1ccc(Cc2c(-c3ccccc3)nc3ccc(Cl)cn23)cc1`: 105% (inactive).
Next, `CCOc1cc(N2CCOCC2)c(OCC)cc1NC(=O)c1ccc(C)s1`: 72.7% (active); `O=C(c1cccnc1)N(Cc1ccccc1)C(=O)c1cccnc1`: 86.3% (inactive).
Regarding `O=C(c1ccco1)N1CCN(Cc2cccc(C(F)(F)F)c2)CC1`, the binding (percent of control) is 107% (inactive).
Then `CO/N=C(\C(=O)N[C@@H]1C(=O)N2C(C(=O)O)=C(COC(C)=O)CS[C@H]12)c1csc(N)n1` (stereo in doubt), with 100% (inactive) and 106% (inactive); and `N#Cc1ccc(COC(=O)Cn2nnc(-c3ccccc3)n2)cc1`, with -1.31% (active); and `O=C(NNC(=O)c1cccnc1)Nc1ccccc1`, with 103% (inactive).
For `Fc1ccccc1/C=N/n1c(-c2cccnc2)n[nH]c1=S`, the binding (percent of control) was 104% (inactive).
Next, `CC(=O)Nc1ccc(NC(=O)CSc2ncnc3c2cnn3Cc2ccccc2)cc1`: 76.2% (active).
Then `CCc1ccccc1NC(=O)CN1CCN(C(=O)c2cc(C3CC3)nn2-c2ccccc2)CC1`, with 106% (inactive).
Turning to `COc1ccc(NC(=O)[C@H](NC(=O)[C@@H]2Cc3ccccc3CN2)c2ccccc2)cc1`, the binding (percent of control) is 103% (inactive).
Take `Cc1cc2cc(CNC(=O)c3cccs3)ccc2[nH]1`: the binding (percent of control) was 80.6% (active).
Then `Cc1cccc(C(=O)OCC(=O)Nc2sccc2C(N)=O)c1C`, with 104% (inactive); and `CCOC(=O)c1c(S(=O)(=O)NCC(=O)Nc2ccc(C)cc2)c(C)n(C)c1C`, with 97.8% (inactive); and `Cc1ccc(S(=O)(=O)c2nc(NCCCn3ccnc3)sc2Cl)cc1`, with 98.5% (inactive).
Then `CSc1ncccc1C(=O)N1CCCC(Nc2ccc(F)c(F)c2)C1` (stereo unspecified), with 104% (inactive); and `COc1ccc(OC)c(C(=O)NC2CCCc3c2cnn3-c2cc(C)cc(C)c2)c1` (stereo unspecified), with 96.8% (inactive); and `COc1ccc(N2CCN(c3ccc([N+](=O)[O-])cc3Cl)CC2)cc1`, with -9.48% (active).
Then `COc1cc(C)c(CN2CCN(C(=O)CCC(=O)c3ccc(C)s3)CC2)cc1OC`, with 98.2% (inactive); and `CCN(CC(=O)Nc1ccc(NC(C)=O)cc1)C(=O)C1CC(=O)N(c2ccc3c(c2)OCCO3)C1` (stereo unspecified), with 102% (inactive).
As to `COc1ccccc1NC(=O)C(CC(=O)O)Cc1cc(C)cc(C)c1` (stereo unspecified), the binding (percent of control) is 96.8% (inactive).
Then `CCN(CC)C(=O)C1=C(C)N(Cc2ccc(OC)cc2)C(=O)C(CC(=O)NCCCCc2ccccc2)C1` (stereo unspecified), with 109% (inactive).
On to `Cc1ccc(OCCNC(=O)CCNS(=O)(=O)c2ccc(Br)cc2)cc1`, for which the binding (percent of control) is 107% (inactive).
Then `S=c1[nH]nc(-c2cc(-c3ccccc3)n[nH]2)n1/N=C/c1c2ccccc2cc2ccccc12`, with 82.6% (active); and `CN(CCOc1ccccc1)C(=O)c1cc(-c2ccco2)nc2ccccc12`, with 105% (inactive).
Next, `O=C(Cc1cccs1)Nc1nnc(C2CC2)s1`: 125% (inactive).
For `COc1ccc(CCNC(=O)/C(C#N)=C2\N=C(NC(=O)c3cccs3)c3ccccc32)cc1`, the binding (percent of control) was 81.2% (active).
Next, `COc1ccc(N2C(=O)CC(Sc3n[nH]c(-c4ccc(C)cc4)n3)C2=O)cc1` (stereo unspecified): 85.3% (inactive); `C[C@@H]1CN([C@H](C)CO)S(=O)(=O)c2ccc(C#CC3CCCCC3)cc2O[C@H]1CN(C)C(=O)Cc1ccncc1`: 123% (inactive); `COc1ccc(CCNC(=O)CN(c2ccccc2)S(=O)(=O)c2ccccc2)cc1`: 97.8% (inactive).
Then `COc1ccc(-c2nn(-c3ccccc3)cc2/C=C2/SC(=S)N(CCCC(=O)O)C2=O)c(C)c1`, with 104% (inactive).
Consider `Cc1onc(-c2ccccc2)c1-c1nnc(COC(=O)c2ccc(N(C)C)cc2)o1`, for which the binding (percent of control) was 109% (inactive).
Next, `COc1cc(C=NC2CCCCC2)ccc1O`: 106% (inactive); `CCOC(=O)c1c(C)[nH]c(C)c1C(=O)COC(=O)/C=C/c1cccc([N+](=O)[O-])c1`: 98.5% (inactive).
Then `COc1cccc(NC(=O)Nc2ccc(F)cc2)c1`, with 99.8% (inactive); and `O=S(=O)(NCc1ccccc1)c1ccc(S(=O)(=O)N2CCCC2)cc1`, with 7.03% (active); and `O=C(Cc1ccc([N+](=O)[O-])cc1)NCCS(=O)(=O)N1CCN(c2ccccc2)CC1`, with 97.2% (inactive).
Then `Cc1ccc(/C=N/NC(=O)c2cc3ccccc3cc2O)o1`, with 111% (inactive); and `O=C(CCN1CCCCC1)Nc1ccc(F)c(F)c1`, with 94.7% (inactive).
With `C(=N\N1CCN(c2ccccn2)CC1)/C1=C(N2CCOCC2)C(=C/c2ccccc2)/CC1`, the binding (percent of control) is 109% (inactive).
Next, `Cc1cc2cc(CNC(=O)c3ccc(S(=O)(=O)N4CCOCC4)cc3)ccc2[nH]1`: 95.4% (inactive).
Then `CCC(=O)Nc1ccc(Nc2nc(Cl)nc(Nc3ccc(NC(=O)CC)cc3)n2)cc1`, with 81.3% (active).
Take `O=C(N/N=C/c1ccc([N+](=O)[O-])cc1)C(=O)N1CCCC1`: the binding (percent of control) is -16.9% (active).
Then `Cc1cccc(-c2nc(Nc3ccc(O)cc3)c3ccccc3n2)c1`, with 324% (inactive); and `COc1ccc(-n2ncc3c(SCC(=O)NNC(C)=O)ncnc32)cc1`, with 102% (inactive).
Next, `Cc1nnc(SCC(=O)Nn2cnnc2)s1`: 89.8% (active).
With `O=C(c1cc(-c2ccccc2O)on1)N1CCCC1`, the binding (percent of control) was 105% (inactive).
With `C#CCOc1ccc(/C=C2/C(=O)ON=C2C)cc1OCC`, the binding (percent of control) is 111% (inactive).
Then `CCCc1ccc(S(=O)(=O)N2CCN(C(=O)c3cc(C)on3)CC2)cc1`, with 96.3% (inactive); and `CC(C)C1CCN(C(=O)C2CCC(=O)N(C3CCCCCC3)C2)CC1` (stereo unspecified), with 101% (inactive); and `CCCC(C(=O)N1CCOCC1)N1C(=O)C2C3C=CC(C3)C2C1=O` (stereo unspecified), with -12.4% (active).
Next, `Cc1cnc(NC(=O)CSc2nnc(C)s2)s1`: 101% (inactive).
Then `COc1ccc(S(=O)(=O)N2CCC(C(=O)NCCC(=O)NCCc3cccc(F)c3)CC2)cc1`, with 99% (inactive).
Take `Cc1cnc(C(=O)OCC(=O)Nc2ccc(Cl)cc2Cl)cn1`: the binding (percent of control) was 113% (inactive).
Next, `O=C(OCc1ccccc1)N1CCC2CC1c1cc(N3CCN(S(=O)(=O)c4cc(Cl)cc(Cl)c4)CC3)ccc12` (stereo unspecified): 100% (inactive).
Next, `O=C(Nc1cccnc1Cl)c1cc(-c2ccccc2O)on1`: 92.4% (inactive); `O=C(CSc1ccc(-c2ccc(-n3cccn3)cc2)nn1)Nc1ccc([N+](=O)[O-])cc1`: 89.5% (active).
Next, `COC(=O)c1ccccc1N=NNc1ccc([N+](=O)[O-])cc1`: 104% (inactive).
As for `CC(C)CNS(=O)(=O)c1ccc(C(=O)Nc2ccc3c(c2)OCO3)cc1`, the binding (percent of control) is 85.2% (inactive).
For the compound `COc1cc(NC(=O)C2=C(C)OCCS2)c(Cl)cc1C(=O)NCCCN1CCCC(C)C1` (stereo unspecified), the binding (percent of control) is 105% (inactive).
Take `CC1(C2CC2)NC(=O)N(CC(=O)N2CCN(c3ccccc3F)CC2)C1=O` (stereo unspecified): the binding (percent of control) was 101% (inactive).
Next, `Cn1nc(N)c2ncc(C(Cl)(Cl)Cl)nc21`: 100% (inactive).
In the case of `O=C(N/N=C\c1cccnc1)c1cc(-c2ccccc2)nc2c(Cl)cccc12`, the binding (percent of control) is 111% (inactive).
Then `NS(=O)(=O)c1ccc(NC(=O)COC(=O)c2cc3ccccc3oc2=O)cc1`, with 9.15% (active); and `CCOC(=O)c1c(NC(=O)COC(=O)c2ccc(S(=O)(=O)C(F)F)cc2)sc(C(=O)N(C)C)c1C`, with 100% (inactive).
Next, `Cc1ccc(C=O)c([B-](F)(F)F)c1`: 103% (inactive); `Cc1cccc2c1cnn2C(=O)CCC(=O)NC1CCCCC1`: 102% (inactive).
Next, `O=C(NCCc1cccc(F)c1)C1CC(O)CN1C(=O)Nc1ccccc1` (stereo unspecified): 94.3% (inactive).
As for `COC(=O)[C@H]1C[C@H](OC(=O)NCc2ccccc2)[C@@]2(O)CN(S(=O)(=O)c3ccc(C)cc3)CC2[C@H]1C(=O)OC` (stereo partly specified), the binding (percent of control) was 110% (inactive).
For `CCOC(=O)c1sc(NC(=O)c2sc(C)nc2C)nc1C`, the binding (percent of control) was 96.7% (inactive).
Then `COc1ccc(-c2nc(CS(=O)CC(=O)NCc3ccccc3)c(C)o2)cc1OC` (stereo unspecified), with 97.4% (inactive).
As for `Cc1ccc2c(cnn2C(=O)CCC(=O)NC2CCCC2)c1`, the binding (percent of control) is 53% (active).
Next, `Cn1ncc([N+](=O)[O-])c1C(=O)Nc1cc(Cl)ccc1Cl`: 102% (inactive); `CC(=O)Nc1ccc(C=Cc2ccc([N+](=O)[O-])cc2)cc1`: 101% (inactive).
Then `O=C(c1cc(-c2ccc(F)cc2)on1)N1CCN(c2ccc(F)cc2)CC1`, with 91% (inactive); and `O=C(NCC(F)(F)F)c1ccc(S(=O)(=O)NCCc2ccc3c(c2)OCCO3)cc1`, with 97.1% (inactive).
Next, `Cc1ccc(Oc2cnn(-c3ccccc3)c(=O)c2Br)cc1`: 117% (inactive).
Regarding `O=C(C1=C(O)C(=O)N(Cc2ccccc2)C1c1cccnc1)c1ccco1` (stereo unspecified), the binding (percent of control) was 64.8% (active).
Next, `COc1ccc(-c2cc(C(=O)NCCCn3ccnc3)no2)cc1`: 104% (inactive).

(Values after PubChem BioAssay AID588358 (NMMLSC, 2011).)
